Results taken from the supplement of paper PMC7156485.
± gives the standard deviation of the averaged measurements.

Legend:
Conditions in all cases: concentration: 10 µM; 24 h
[1] = test system: HCC1569; assay: cell number relative to DMSO (% of DMSO); higher = more cells (less growth inhibition / toxicity)
In short: (§1)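 Cells were seeded at 800 per well in 384-well plates with RPMI containing 10% FBS; both HCC1569 and TDF lines were used. Compounds were added at 10 µM for 24 h at 37 °C, in triplicate, before fixation in 3.7% formaldehyde and staining with a rabbit anti-H1.0 antibody, an AlexaFluor 647 secondary and DAPI. H1.0 nuclear intensity or cell number is reported as percent of the plate control using the median of replicates, and HCC1569 values were smoothed for positional effects.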

[2] = test system: TDF; assay: as above
In short: as §1

[3] = test system: TDF; assay: H1.0 immunofluorescence intensity relative to DMSO (% of DMSO); higher = stronger H1.0 induction, active = 120 or more
In short: as §1

[4] = test system: HCC1569; assay: H1.0 immunofluorescence intensity relative to DMSO (% of DMSO); higher = stronger H1.0 induction, active = 140 or more
In short: as §1
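Wherever H1.0 immunofluorescence intensity relative to DMSO is given: TDF is a line of transformed human dermal fibroblasts of mesenchymal origin.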
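Wherever cell number relative to DMSO is given: TDF denotes transformed human dermal fibroblasts of mesenchymal origin.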

Structure (SMILES): CN1CCCC1CCOC(C)(c1ccccc1)c1ccc(Cl)cc1 (centres undefined) [Clemastine]
- cell number [1]: 99.4
- cell number [2]: 97.3
- H1.0 immunofluorescence intensity [3]: 102 (inactive)
- H1.0 immunofluorescence intensity [4]: 112 (inactive)

Structure (SMILES): O=c1[nH]c2cc(Cl)ccc2c(O)c1-c1cccc(Oc2ccccc2)c1
- cell number [1]: 108
- cell number [2]: 94.2
- H1.0 immunofluorescence intensity [3]: 91.7 (inactive)
- H1.0 immunofluorescence intensity [4]: 88.2 (inactive)

Structure (SMILES): CNC1(C)C2CCC(C2)C1(C)C (centres undefined) [Mecamylamine]
- cell number [1]: 101
- cell number [2]: 106
- H1.0 immunofluorescence intensity [3]: 83.3 (inactive)
- H1.0 immunofluorescence intensity [4]: 107 (inactive)

Structure (SMILES): CCCCC(=O)N(Cc1ccc(-c2ccccc2-c2nn[nH]n2)cc1)[C@H](C(=O)O)C(C)C
- cell number [1]: 98.8
- cell number [2]: 112
- H1.0 immunofluorescence intensity [3]: 93.7 (inactive)
- H1.0 immunofluorescence intensity [4]: 100 (inactive)

Structure (SMILES): Cl.O=C(c1ccc(OCCN2CCCCC2)cc1)c1c(-c2ccc(O)cc2)sc2cc(O)ccc12 [Raloxifene hydrochloride]
- cell number [1]: 90.1
- cell number [2]: 100
- H1.0 immunofluorescence intensity [3]: 109 (inactive)
- H1.0 immunofluorescence intensity [4]: 121 (inactive)

Structure (SMILES): CC(C)NCC(O)COc1cccc2ccccc12.Cl (racemic)
- cell number [1]: 101
- cell number [2]: 91.5
- H1.0 immunofluorescence intensity [3]: 98.8 (inactive)
- H1.0 immunofluorescence intensity [4]: 94.2 (inactive)

Structure (SMILES): Cl.NC(N)=NC(=O)Cc1c(Cl)cccc1Cl [Guanfacine.HCl]
- cell number [1]: 101
- cell number [2]: 82.4
- H1.0 immunofluorescence intensity [3]: 102 (inactive)
- H1.0 immunofluorescence intensity [4]: 107 (inactive)

Structure (SMILES): CCCCCCCCC=CCCCCCCCC(=O)NCCO [N-Oleoylethanolamine]
- cell number [1]: 99.9
- cell number [2]: 108
- H1.0 immunofluorescence intensity [3]: 98.4 (inactive)
- H1.0 immunofluorescence intensity [4]: 115 (inactive)

Structure (SMILES): Cc1cn2cc(C(=O)N(C)CCO)cc(N[C@@H]3CCOc4cccc(C)c43)c2n1
- cell number [1]: 97.8
- cell number [2]: 104
- H1.0 immunofluorescence intensity [3]: 94 (inactive)
- H1.0 immunofluorescence intensity [4]: 106 (inactive)

Structure (SMILES): Cl.Cl.NCCSSCCN [Cystamine dihydrochloride]
- cell number [1]: 97.5
- cell number [2]: 107
- H1.0 immunofluorescence intensity [3]: 93.4 (inactive)
- H1.0 immunofluorescence intensity [4]: 101 (inactive)

Structure (SMILES): CCCCCCCCCCCCCCCCCCCCCCC(=O)O [Tricosanoic acid]
- cell number [1]: 99.7
- cell number [2]: 99.8
- H1.0 immunofluorescence intensity [3]: 105 (inactive)
- H1.0 immunofluorescence intensity [4]: 105 (inactive)

Structure (SMILES): CCC(C)C1OC2(CCC1C)CC1CC(CC=C(C)C(OC3CC(OC)C(OC4CC(OC)C(O)C(C)O4)C(C)O3)C(C)C=CC=C3COC4C(O)C(C)=CC(C(=O)O1)C34O)O2 (centres undefined) [Ivermectin]
- cell number [1]: 102 ± 2.5
- cell number [2]: 103 ± 8.2
- H1.0 immunofluorescence intensity [3]: 92.8 (inactive)
- H1.0 immunofluorescence intensity [4]: 93.7 (inactive)

Structure (SMILES): COC(=O)C1C2CC3c4[nH]c5cc(OC)ccc5c4CCN3CC2CC(OC(=O)c2cc(OC)c(OC)c(OC)c2)C1OC (centres undefined) [Reserpine]
- cell number [1]: 99.2
- cell number [2]: 86.3
- H1.0 immunofluorescence intensity [3]: 101 (inactive)
- H1.0 immunofluorescence intensity [4]: 101 (inactive)

Structure (SMILES): COc1ccc(/C=C\c2cc(OC)c(OC)c(OC)c2)cc1OP(=O)([O-])[O-].[Na+].[Na+]
- cell number [1]: 57.8
- cell number [2]: 10.1
- H1.0 immunofluorescence intensity [3]: 197 (active)
- H1.0 immunofluorescence intensity [4]: 140 (inactive)

Structure (SMILES): O=C1Nc2ccc(Cl)cc2C1=Cc1cc(Cl)c(O)c(Cl)c1 [PKR Inhibitor, Negative Control]
- cell number [1]: 101
- cell number [2]: 98.8
- H1.0 immunofluorescence intensity [3]: 95.1 (inactive)
- H1.0 immunofluorescence intensity [4]: 128 (inactive)

Structure (SMILES): CNCCC(Oc1ccccc1OC)c1ccccc1.Cl (centres undefined) [Nisoxetine hydrochloride]
- cell number [1]: 98.6
- cell number [2]: 111
- H1.0 immunofluorescence intensity [3]: 99.4 (inactive)
- H1.0 immunofluorescence intensity [4]: 101 (inactive)

Structure (SMILES): Cn1c(=O)c2c(ncn2C)n(C)c1=O [Caffeine]
- cell number [1]: 102 ± 2.6
- cell number [2]: 102 ± 7.9
- H1.0 immunofluorescence intensity [3]: 96.1 (inactive)
- H1.0 immunofluorescence intensity [4]: 91.3 (inactive)

Structure (SMILES): CNCCCN1c2ccccc2CCc2ccccc21.Cl [Desipramine hydrochloride]
- cell number [1]: 102
- cell number [2]: 97.5
- H1.0 immunofluorescence intensity [3]: 98.7 (inactive)
- H1.0 immunofluorescence intensity [4]: 92.6 (inactive)

Structure (SMILES): COc1ccc2c(c1OC)C(=O)OC2C1c2c(cc3c(c2OC)OCO3)CCN1C.Cl (centres undefined) [Noscapine hydrchloride]
- cell number [1]: 102
- cell number [2]: 93.7
- H1.0 immunofluorescence intensity [3]: 97.1 (inactive)
- H1.0 immunofluorescence intensity [4]: 96.5 (inactive)

Structure (SMILES): Cc1c(C)c2c(c(C)c1O)CCC(C)(C(=O)O)O2 (centres undefined) [Trolox]
- cell number [1]: 101
- cell number [2]: 101
- H1.0 immunofluorescence intensity [3]: 94.4 (inactive)
- H1.0 immunofluorescence intensity [4]: 91.3 (inactive)

Structure (SMILES): CCCn1c(=O)c2[nH]c(-c3ccc(S(=O)(=O)O)cc3)nc2n(CCC)c1=O [1,3-Dipropyl-8-p-sulfophenylxanthine]
- cell number [1]: 104
- cell number [2]: 106
- H1.0 immunofluorescence intensity [3]: 90.4 (inactive)
- H1.0 immunofluorescence intensity [4]: 92.6 (inactive)

Structure (SMILES): O=C(O)CCC(=O)c1ccc(-c2ccccc2)cc1 [Fenbufen]
- cell number [1]: 101
- cell number [2]: 103
- H1.0 immunofluorescence intensity [3]: 92.2 (inactive)
- H1.0 immunofluorescence intensity [4]: 119 (inactive)

Structure (SMILES): Cc1ccc(C)c(OCCCC(C)(C)C(=O)O)c1 [Gemfibrozil]
- cell number [1]: 103
- cell number [2]: 99.1
- H1.0 immunofluorescence intensity [3]: 91.8 (inactive)
- H1.0 immunofluorescence intensity [4]: 115 (inactive)

Structure (SMILES): NS(=O)(=O)c1cc2c(cc1Cl)NC(C(Cl)Cl)NS2(=O)=O (centres undefined) [Trichloromethiazide]
- cell number [1]: 106
- cell number [2]: 105
- H1.0 immunofluorescence intensity [3]: 93.9 (inactive)
- H1.0 immunofluorescence intensity [4]: 110 (inactive)

Structure (SMILES): CCOC(=O)CCNc1cc(N2CCc3ccccc3CC2)nc(-c2ccccn2)n1
- cell number [1]: 78.8
- cell number [2]: 20.8
- H1.0 immunofluorescence intensity [3]: 171 (active)
- H1.0 immunofluorescence intensity [4]: 113 (inactive)

Structure (SMILES): COc1ccccc1N1CCN(CCN(C(=O)c2ccc(I)cc2)c2ccccn2)CC1.Cl [p-MPPI hydrochloride]
- cell number [1]: 97.4
- cell number [2]: 96.3
- H1.0 immunofluorescence intensity [3]: 96.6 (inactive)
- H1.0 immunofluorescence intensity [4]: 93.4 (inactive)
